Common to all, as to assay: DAPPL (digital affinity profiling via proximity ligation, sequencing); 10 mM Tris-HCl pH 7.5, 50 mM NaCl, 1 mM DTT, 4% glycerol, room temperature, 30 min; GST-TFs on glutathione beads, 16-mer random dsDNA library, 0.1% formaldehyde crosslink after washing; high values mean tight binding
What all share (details): protein: recombinant; tags: N-terminal GST; dsDNA, one strand shown

In one experiment the target is T1, ELK1 (Homo sapiens, UniProt P19419 1-428).
T1 sequence: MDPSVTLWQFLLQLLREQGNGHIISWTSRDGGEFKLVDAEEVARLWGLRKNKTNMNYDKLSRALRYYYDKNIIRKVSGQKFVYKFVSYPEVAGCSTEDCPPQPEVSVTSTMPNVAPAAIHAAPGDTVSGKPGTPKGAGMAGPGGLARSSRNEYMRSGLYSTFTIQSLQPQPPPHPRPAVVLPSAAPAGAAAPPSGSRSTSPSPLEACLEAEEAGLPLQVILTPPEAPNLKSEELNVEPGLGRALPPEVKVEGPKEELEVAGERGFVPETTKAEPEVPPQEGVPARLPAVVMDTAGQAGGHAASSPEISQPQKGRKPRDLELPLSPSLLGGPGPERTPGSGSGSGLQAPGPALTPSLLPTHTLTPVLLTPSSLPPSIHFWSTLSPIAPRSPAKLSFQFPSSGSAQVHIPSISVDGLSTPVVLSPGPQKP
A digest of the protocol: (§1)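 Binding signal is defined as a hexamer's read frequency for one factor over its frequency for the tag-only sample. To obtain reads, GST-fused human transcription factors were expressed in yeast, captured on glutathione beads, barcoded with DNA and pooled with that sample. Pools met 200 nmole of a 16-mer random double-stranded DNA library in Tris/NaCl/DTT/glycerol buffer for 30 min at room temperature before washing, 0.1% formaldehyde crosslinking, proximity ligation (BsaI/T4 ligase, 1 h, 37 °C), PCR and Illumina NextSeq500 sequencing.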

The next experiment addresses T2, ERG (Homo sapiens, UniProt P11308 1-479).
T2 sequence: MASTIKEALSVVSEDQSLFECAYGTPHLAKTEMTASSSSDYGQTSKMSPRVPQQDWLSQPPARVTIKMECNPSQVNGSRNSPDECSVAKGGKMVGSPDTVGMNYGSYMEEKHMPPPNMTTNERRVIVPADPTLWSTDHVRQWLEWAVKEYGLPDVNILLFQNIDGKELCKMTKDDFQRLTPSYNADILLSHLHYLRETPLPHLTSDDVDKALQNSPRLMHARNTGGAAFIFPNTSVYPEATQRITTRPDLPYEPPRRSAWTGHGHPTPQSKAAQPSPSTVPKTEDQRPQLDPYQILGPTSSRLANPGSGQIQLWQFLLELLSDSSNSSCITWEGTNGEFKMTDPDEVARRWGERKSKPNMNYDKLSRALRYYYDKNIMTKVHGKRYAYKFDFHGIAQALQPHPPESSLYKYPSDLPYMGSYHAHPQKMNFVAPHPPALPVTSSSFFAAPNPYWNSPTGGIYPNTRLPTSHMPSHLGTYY
A digest of the protocol: as §1

For a further experiment, the target named is T3, EHF (Homo sapiens, UniProt Q9NZC4 1-300).
T3 sequence: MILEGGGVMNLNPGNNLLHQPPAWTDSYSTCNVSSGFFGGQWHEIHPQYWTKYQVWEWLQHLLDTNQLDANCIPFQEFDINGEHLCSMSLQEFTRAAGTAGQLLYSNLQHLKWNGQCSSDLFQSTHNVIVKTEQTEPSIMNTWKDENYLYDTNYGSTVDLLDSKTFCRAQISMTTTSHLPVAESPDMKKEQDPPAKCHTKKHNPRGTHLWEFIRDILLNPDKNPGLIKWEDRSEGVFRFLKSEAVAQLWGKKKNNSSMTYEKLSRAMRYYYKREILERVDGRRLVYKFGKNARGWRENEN
In a few lines: as §1

The target of a further experiment is SPIB (Homo sapiens, UniProt Q01892 1-262). In a few lines:
as §1

In the next experiment the target is T4, ELK3 (Homo sapiens, UniProt P41970 1-407).
T4 sequence: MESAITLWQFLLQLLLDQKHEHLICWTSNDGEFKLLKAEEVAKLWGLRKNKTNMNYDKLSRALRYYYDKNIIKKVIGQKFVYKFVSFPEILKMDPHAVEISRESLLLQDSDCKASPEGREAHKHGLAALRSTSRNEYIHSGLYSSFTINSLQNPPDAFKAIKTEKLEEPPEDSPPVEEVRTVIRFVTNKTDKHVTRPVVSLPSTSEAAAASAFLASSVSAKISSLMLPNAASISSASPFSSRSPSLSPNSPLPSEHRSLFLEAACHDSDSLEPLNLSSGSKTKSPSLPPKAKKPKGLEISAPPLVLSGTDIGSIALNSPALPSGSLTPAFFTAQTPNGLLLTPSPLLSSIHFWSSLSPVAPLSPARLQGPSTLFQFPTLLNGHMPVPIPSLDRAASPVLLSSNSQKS
In a few lines: as §1

A further experiment has as its target T5, FEV (Homo sapiens, UniProt Q99581 1-238).
T5 sequence: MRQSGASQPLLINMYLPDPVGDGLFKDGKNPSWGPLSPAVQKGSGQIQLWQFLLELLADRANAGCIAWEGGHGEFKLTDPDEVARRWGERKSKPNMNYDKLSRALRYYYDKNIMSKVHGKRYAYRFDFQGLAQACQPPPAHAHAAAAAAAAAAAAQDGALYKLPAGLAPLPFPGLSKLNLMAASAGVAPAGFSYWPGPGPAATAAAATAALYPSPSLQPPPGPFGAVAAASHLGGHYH
A digest of the protocol: as §1

A further experiment addresses T6, ELK4 (Homo sapiens, UniProt P28324-2 1-405).
T6 sequence: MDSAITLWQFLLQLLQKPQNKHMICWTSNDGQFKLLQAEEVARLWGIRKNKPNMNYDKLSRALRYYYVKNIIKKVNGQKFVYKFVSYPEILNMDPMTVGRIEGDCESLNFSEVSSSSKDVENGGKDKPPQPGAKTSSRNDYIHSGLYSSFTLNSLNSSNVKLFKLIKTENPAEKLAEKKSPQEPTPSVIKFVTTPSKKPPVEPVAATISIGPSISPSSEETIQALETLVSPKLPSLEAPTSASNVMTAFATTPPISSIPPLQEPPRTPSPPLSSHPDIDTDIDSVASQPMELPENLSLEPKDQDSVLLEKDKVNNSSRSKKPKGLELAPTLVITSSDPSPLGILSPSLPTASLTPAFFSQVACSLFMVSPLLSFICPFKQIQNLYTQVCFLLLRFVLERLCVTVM
A digest of the protocol:
as §1

Another experiment concerns the target T7, ETV2 (Homo sapiens, UniProt O00321 1-342).
T7 sequence: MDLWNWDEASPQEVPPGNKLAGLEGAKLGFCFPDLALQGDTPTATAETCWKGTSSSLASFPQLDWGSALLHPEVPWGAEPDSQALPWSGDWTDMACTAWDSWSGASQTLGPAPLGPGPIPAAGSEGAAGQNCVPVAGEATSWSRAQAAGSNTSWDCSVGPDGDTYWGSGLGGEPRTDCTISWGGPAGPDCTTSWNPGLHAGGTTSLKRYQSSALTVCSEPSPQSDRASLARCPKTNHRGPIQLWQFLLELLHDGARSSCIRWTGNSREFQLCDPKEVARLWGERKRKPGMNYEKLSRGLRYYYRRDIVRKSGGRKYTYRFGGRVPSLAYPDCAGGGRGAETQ
In a few lines:
as §1

The target in the next experiment is T8, ETV3L (Homo sapiens, UniProt Q6ZN32 1-361).
T8 sequence: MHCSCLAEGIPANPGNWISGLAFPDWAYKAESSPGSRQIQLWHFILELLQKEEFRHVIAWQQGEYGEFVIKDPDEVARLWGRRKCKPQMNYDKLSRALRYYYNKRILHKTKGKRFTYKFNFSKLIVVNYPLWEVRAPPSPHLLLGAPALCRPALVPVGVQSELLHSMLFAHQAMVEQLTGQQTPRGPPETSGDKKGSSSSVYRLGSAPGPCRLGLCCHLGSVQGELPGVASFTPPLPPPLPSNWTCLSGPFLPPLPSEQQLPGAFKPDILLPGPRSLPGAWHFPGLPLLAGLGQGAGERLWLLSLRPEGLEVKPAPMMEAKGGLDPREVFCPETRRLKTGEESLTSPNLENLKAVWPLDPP
In a few lines: as §1

The target of another experiment is T9, ETV3 (Homo sapiens, UniProt P41162-2 1-143).
T9 sequence: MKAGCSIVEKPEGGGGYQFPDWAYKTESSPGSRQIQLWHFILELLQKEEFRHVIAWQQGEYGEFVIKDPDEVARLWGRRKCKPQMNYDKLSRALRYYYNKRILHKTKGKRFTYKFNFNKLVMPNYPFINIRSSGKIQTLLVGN
In a few lines:
as §1

The next experiment concerns the target ETV6 (Homo sapiens, UniProt P41212 1-452). In a few lines:
as §1

The next experiment has as its target T10, GABPA (Homo sapiens, UniProt Q06546 1-454).
T10 sequence: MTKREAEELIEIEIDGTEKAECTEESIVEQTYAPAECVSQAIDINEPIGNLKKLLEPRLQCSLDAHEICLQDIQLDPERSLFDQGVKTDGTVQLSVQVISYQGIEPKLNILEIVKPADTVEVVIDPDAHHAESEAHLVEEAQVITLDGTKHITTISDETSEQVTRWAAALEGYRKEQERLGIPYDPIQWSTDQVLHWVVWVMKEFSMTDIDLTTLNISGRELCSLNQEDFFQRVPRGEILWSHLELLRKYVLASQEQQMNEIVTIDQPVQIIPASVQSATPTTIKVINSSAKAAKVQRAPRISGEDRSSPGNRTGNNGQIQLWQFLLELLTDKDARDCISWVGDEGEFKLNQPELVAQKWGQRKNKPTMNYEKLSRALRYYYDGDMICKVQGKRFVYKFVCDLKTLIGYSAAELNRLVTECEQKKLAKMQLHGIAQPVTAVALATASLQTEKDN
A digest of the protocol:
as §1

The next experiment concerns the target ELF1 (Homo sapiens, UniProt P32519 1-619). In a few lines: as §1
Another experiment concerns the target ELF4 (Homo sapiens, UniProt Q99607 1-663). In a few lines: as §1
The target in a further experiment is T11, ERF (Homo sapiens, UniProt P50548 1-548).
T11 sequence: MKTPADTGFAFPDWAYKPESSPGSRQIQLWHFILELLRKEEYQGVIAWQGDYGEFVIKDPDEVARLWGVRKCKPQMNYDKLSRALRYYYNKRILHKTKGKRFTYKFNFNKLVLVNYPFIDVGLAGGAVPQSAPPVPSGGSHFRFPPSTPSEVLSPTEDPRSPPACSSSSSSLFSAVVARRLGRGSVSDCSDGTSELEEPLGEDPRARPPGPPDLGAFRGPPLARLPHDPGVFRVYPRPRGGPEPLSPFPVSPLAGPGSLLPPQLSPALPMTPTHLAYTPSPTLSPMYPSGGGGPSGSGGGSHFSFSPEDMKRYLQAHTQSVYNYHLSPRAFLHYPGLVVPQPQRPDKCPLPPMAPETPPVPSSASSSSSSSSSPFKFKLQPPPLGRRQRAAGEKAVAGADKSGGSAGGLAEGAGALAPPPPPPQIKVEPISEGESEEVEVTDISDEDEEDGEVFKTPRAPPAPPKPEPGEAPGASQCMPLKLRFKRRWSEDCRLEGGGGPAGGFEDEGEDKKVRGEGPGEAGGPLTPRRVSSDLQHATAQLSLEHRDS
In a few lines:
as §1

The target of the next experiment is T12, ETV7 (Homo sapiens, UniProt Q9Y603 1-341).
T12 sequence: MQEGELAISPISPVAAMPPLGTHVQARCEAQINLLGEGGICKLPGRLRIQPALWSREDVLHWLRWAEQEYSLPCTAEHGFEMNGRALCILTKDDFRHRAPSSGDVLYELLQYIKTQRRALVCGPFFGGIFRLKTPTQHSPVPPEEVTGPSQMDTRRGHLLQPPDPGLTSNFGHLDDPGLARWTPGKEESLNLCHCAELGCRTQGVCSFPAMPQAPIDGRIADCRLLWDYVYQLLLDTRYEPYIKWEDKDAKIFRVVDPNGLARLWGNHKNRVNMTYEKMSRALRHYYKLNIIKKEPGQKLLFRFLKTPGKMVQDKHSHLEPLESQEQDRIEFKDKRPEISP
In a few lines:
as §1

Experimental findings from article PMC7862700, “An all-to-all approach to the identification of sequence-specific readers for epigenetic DNA modifications on cytosine” are described below.

ELF4, sequence (Q99607 whole entry): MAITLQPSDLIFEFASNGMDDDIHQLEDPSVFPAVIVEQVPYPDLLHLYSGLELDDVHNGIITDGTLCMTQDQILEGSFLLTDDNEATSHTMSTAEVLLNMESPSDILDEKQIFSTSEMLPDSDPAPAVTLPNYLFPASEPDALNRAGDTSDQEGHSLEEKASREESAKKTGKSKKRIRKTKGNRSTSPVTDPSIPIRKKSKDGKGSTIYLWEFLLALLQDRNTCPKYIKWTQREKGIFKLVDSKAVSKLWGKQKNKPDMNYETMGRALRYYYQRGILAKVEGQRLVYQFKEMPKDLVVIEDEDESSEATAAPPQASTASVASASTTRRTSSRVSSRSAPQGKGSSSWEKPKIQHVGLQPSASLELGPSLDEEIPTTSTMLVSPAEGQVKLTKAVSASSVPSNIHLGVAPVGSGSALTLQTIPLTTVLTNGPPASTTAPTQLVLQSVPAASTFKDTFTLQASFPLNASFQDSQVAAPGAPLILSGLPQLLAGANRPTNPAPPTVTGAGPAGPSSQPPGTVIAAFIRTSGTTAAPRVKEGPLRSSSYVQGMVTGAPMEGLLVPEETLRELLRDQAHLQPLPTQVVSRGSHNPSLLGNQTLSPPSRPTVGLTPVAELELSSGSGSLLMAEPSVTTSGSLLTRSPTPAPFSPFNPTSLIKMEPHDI
ELF1, sequence (P32519 whole entry): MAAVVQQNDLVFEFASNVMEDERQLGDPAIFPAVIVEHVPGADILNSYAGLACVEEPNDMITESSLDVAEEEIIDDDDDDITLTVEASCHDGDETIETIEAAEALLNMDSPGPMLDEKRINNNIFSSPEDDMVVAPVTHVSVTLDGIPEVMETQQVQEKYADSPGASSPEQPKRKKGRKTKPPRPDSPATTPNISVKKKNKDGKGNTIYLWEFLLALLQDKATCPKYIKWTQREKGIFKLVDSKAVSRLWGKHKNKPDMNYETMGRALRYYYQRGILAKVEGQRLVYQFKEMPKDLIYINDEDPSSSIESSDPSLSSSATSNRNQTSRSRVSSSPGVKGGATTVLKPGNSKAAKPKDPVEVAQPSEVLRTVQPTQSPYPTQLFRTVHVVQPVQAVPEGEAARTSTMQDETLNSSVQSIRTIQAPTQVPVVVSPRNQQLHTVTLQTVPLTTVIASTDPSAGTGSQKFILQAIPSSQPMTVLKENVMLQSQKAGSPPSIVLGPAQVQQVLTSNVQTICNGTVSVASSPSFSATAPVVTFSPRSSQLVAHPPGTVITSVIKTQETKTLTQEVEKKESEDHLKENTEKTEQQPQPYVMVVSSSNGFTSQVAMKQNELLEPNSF
SPIB, sequence (Q01892 whole entry): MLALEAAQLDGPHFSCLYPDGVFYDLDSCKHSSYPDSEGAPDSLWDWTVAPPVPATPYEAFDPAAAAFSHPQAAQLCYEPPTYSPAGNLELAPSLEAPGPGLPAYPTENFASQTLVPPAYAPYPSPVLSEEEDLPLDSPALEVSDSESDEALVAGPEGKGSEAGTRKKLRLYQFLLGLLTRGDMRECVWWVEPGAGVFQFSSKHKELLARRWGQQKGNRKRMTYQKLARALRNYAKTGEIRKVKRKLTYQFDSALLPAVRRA
ETV6, sequence (P41212 whole entry): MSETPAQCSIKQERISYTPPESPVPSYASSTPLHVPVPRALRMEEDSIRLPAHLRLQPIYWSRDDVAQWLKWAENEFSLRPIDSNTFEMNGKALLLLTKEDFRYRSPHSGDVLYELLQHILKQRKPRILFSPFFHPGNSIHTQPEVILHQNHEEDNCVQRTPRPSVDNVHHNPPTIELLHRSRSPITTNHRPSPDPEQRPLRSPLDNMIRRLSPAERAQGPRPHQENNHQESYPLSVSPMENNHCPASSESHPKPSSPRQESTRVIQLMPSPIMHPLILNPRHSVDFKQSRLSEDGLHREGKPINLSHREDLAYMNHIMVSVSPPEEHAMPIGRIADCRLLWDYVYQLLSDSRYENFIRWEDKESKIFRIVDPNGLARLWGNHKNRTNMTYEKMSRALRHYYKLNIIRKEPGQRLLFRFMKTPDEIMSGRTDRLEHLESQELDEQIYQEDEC

For the sequence CCGGCG, the binding signal in the experiment with ELK1 is 1.09 fold enrichment (6-mer frequency, TF over GST control); with ERG, 1.09 fold enrichment (6-mer frequency, TF over GST control); with EHF it was 1.03 fold enrichment (6-mer frequency, TF over GST control); in the experiment with SPIB, 1.15 fold enrichment (6-mer frequency, TF over GST control); with ELK3 it was 1.02 fold enrichment (6-mer frequency, TF over GST control); with FEV, 1.25 fold enrichment (6-mer frequency, TF over GST control). The binding signal with ELK4 is 1.14 fold enrichment (6-mer frequency, TF over GST control); with ETV2 it was 1.04 fold enrichment (6-mer frequency, TF over GST control); with ETV3L, 1.07 fold enrichment (6-mer frequency, TF over GST control); with ETV3, 1.05 fold enrichment (6-mer frequency, TF over GST control); in the experiment with ETV6, 1.11 fold enrichment (6-mer frequency, TF over GST control).
As to CGCACC, the binding signal was 1.03 fold enrichment (6-mer frequency, TF over GST control) with GABPA; 1.03 fold enrichment (6-mer frequency, TF over GST control) in the experiment with ELF1; 1.05 fold enrichment (6-mer frequency, TF over GST control) with ELK3; 1.03 fold enrichment (6-mer frequency, TF over GST control) in the experiment with ELF4; 1.13 fold enrichment (6-mer frequency, TF over GST control) with ELK4; 1.1 fold enrichment (6-mer frequency, TF over GST control) in the experiment with ETV2. Further, the binding signal in the experiment with ERF was 1.01 fold enrichment (6-mer frequency, TF over GST control).
On to CTGAGG, for which the binding signal with ELK4 is 1.02 fold enrichment (6-mer frequency, TF over GST control).
For AACAGA, the binding signal is 1.06 fold enrichment (6-mer frequency, TF over GST control) with EHF; 1.02 fold enrichment (6-mer frequency, TF over GST control) in the experiment with ELF4; 1.1 fold enrichment (6-mer frequency, TF over GST control) with ELK4; 1.01 fold enrichment (6-mer frequency, TF over GST control) with ETV2; 1.02 fold enrichment (6-mer frequency, TF over GST control) in the experiment with ETV7; 1.01 fold enrichment (6-mer frequency, TF over GST control) in the experiment with ETV3.
